Laboratory results taken from PubChem BioAssay (NCI).
About 83,000 compounds went through this panel and 20% of them were active in at least one assay; those are over-represented in the sample as a whole.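 Activity criterion: percent growth below 10, measured after cells in 96-well plates were exposed to a single compound concentration for 48 hours.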 Active and inactive are the calls of the source.

The compounds below were run on HL-60(TB) leukemia (assay: NCI-60 one-dose screen, 48 h (100 = growth as untreated, 0 = no growth, -100 = all killed)). Details: 10 µM unless noted.

| SMILES | growth |
| --- | --- |
| CCN1CCN(CC(=O)N2c3cccc4cccc(c34)N(C(=O)CN3CCN(CC)CC3)C2c2cn(-c3ccccc3)nc2-c2cccc([N+](=O)[O-])c2)CC1 | -63.9% (active) |
| CCOC(=O)c1sc2nc(-c3cc4ccccc4o3)cc(-c3ccc(Cl)cc3)c2c1N | 108% (inactive) |
| C[C@H]1C(=O)C23CCC1C[C@@]21O[C@@H]2C(C)(C)C=CC(=O)C23COC1=O | 97.8% (inactive) |
| CCN1CCN(C(=O)[C@]23CC[C@@H](C)[C@H](C)[C@@H]2C2=CC[C@@H]4[C@@]5(C)CCC(=O)C(C)(C)[C@@H]5CC[C@@]4(C)[C@]2(C)CC3)CC1 | -44.6% (active) |
| C#Cc1cccc(Nc2ncnc3ccc(-c4cnc(Cl)c(NS(C)(=O)=O)c4)cc23)c1 | -5.77% (active) |
| COC(=O)[C@]12CC[C@@H](C)[C@H](C)[C@@H]1C1=CC[C@@H]3[C@@]4(C)C(C=O)=C[C@@](C)(COC(=O)/C=C/c5ccccc5)[C@@H]4[C@H](O)C[C@@]3(C)[C@]1(C)CC2 | -13% (active) |
| COc1ccc(Nc2ncc(Br)c(NCCCNC(=O)c3cccs3)n2)cc1 | 17.7% (inactive) |
| COc1cc2c(cc1OC)C(=O)/C(=C/c1cc(-c3ccc4c(c3)OCO4)n[nH]1)C2 | -43.8% (active) |
| Cc1ccc(/C=C(\C#N)n2nc3cccc(F)c3n2)cc1 | 86.6% (inactive) |
| O=C1/C(=C\c2ccccn2)c2ccccc2N1c1c(Cl)cccc1Cl | 1.39% (active) |
| CC1(C)CCc2cc(-c3ccn(S(=O)(=O)c4ccc(Cl)cc4)n3)ccc2O1 | 71.9% (inactive) |
